Here are results for 3 compounds from the supplement of paper PMC11732987, “Enantioselective OTUD7B fragment discovery through chemoproteomics screening and high-throughput optimisation” (Communications Chemistry, 2025).

Common to all, as to experiment: log2 ratio of Biotin-Ahx-Ub-VS probe labelling (fragment/DMSO); higher = less target engagement (more negative = stronger competition), active = hit call of the paper (q ≤ 0.05, log2 ratio ≤ -1)
Holding throughout (conditions): compound concentration: 200 uM; treatment time: 3 h

For one test, the target named is T1, USP42 (UniProt Q9H9J4).
T1 sequence (whole entry): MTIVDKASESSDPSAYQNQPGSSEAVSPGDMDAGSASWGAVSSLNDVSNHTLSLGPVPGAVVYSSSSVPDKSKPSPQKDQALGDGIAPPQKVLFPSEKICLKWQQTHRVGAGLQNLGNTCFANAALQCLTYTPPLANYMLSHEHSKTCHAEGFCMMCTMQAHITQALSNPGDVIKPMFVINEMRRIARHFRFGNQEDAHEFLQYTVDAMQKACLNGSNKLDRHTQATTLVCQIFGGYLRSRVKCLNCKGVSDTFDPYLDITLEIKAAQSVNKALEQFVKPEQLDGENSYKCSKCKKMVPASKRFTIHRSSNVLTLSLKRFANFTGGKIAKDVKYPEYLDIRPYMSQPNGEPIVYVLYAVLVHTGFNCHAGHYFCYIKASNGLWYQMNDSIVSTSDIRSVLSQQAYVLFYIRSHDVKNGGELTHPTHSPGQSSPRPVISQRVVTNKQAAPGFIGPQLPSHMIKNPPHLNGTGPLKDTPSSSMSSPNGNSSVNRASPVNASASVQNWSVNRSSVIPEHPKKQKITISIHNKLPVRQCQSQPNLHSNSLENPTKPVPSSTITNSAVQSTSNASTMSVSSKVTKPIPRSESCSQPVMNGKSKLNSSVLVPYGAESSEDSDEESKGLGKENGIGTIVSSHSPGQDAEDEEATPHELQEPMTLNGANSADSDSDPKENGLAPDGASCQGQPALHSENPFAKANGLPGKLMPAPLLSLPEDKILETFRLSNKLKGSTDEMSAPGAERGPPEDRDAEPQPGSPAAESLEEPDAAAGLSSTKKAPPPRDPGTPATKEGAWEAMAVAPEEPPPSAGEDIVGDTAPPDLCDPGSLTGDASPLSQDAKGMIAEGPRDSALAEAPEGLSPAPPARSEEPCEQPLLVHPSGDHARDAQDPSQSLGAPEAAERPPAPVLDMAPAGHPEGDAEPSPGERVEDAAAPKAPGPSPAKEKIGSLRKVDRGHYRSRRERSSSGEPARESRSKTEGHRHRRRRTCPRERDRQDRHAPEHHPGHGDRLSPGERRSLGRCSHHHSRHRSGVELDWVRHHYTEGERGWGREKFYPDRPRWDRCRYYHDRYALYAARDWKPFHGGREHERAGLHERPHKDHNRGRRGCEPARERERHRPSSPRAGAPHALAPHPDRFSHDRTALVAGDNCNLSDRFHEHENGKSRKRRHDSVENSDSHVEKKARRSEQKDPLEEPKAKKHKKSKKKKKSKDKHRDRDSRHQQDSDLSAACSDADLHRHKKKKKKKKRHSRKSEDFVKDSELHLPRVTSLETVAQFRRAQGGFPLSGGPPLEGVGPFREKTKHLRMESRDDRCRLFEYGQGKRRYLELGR
The gist of the method:
(§1)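 Global-median-normalised Spectronaut label-free quantities were compared by unpaired t-test, and values are average log2 ratios of fragment over vehicle. Only proteins with ≥2 unique peptides were used. HEK293T lysate (495 µg per sample) was treated in triplicate with fragment at 200 µM or vehicle for 3 h and then with Biotin-Ahx-Ub-VS at 0.5 µM final for 1 h. Labelled DUBs were then NeutrAvidin-enriched, digested with LysC and trypsin, and run by diaPASEF LC-MS/MS.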

The next test addresses USP46 (UniProt P62068). In outline:
as §1

The next test addresses T2, USP47 (UniProt Q96K76).
T2 sequence (whole entry): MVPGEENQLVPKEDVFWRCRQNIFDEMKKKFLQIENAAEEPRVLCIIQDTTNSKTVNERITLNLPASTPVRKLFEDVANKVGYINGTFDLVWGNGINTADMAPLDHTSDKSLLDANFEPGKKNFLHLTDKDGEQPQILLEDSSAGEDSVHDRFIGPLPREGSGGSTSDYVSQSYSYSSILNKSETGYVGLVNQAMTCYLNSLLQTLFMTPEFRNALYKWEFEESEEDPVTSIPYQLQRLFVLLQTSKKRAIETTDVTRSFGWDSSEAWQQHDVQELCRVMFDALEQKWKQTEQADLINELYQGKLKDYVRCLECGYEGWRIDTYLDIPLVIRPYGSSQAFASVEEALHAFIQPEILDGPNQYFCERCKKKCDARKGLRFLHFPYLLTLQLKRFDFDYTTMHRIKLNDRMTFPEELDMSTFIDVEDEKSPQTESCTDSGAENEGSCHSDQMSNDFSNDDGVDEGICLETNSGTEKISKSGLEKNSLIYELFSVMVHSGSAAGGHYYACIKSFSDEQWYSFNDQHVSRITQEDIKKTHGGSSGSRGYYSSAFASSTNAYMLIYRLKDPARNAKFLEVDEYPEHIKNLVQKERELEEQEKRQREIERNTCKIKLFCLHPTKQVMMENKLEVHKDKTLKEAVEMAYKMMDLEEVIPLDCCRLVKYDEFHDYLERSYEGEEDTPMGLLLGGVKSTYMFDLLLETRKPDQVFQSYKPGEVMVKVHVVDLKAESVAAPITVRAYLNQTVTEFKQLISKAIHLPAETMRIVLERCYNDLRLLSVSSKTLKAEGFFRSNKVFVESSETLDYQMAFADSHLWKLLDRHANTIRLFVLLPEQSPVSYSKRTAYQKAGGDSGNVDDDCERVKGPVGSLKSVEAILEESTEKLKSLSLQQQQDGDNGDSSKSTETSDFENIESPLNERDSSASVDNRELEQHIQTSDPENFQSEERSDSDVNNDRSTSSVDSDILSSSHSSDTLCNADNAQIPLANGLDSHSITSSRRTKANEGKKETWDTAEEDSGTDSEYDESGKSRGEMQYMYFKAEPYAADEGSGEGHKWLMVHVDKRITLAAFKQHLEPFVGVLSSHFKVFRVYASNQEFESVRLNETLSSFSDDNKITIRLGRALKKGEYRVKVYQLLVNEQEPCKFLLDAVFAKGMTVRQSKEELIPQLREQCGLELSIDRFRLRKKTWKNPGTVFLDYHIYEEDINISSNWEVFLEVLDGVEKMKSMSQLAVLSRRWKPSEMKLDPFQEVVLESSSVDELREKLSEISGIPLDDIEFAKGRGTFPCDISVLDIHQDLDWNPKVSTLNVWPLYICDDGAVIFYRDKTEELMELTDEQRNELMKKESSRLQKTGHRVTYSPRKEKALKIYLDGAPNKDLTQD
In outline: as §1

In the next test the target is T3, USP48 (UniProt Q86UV5).
T3 sequence (whole entry): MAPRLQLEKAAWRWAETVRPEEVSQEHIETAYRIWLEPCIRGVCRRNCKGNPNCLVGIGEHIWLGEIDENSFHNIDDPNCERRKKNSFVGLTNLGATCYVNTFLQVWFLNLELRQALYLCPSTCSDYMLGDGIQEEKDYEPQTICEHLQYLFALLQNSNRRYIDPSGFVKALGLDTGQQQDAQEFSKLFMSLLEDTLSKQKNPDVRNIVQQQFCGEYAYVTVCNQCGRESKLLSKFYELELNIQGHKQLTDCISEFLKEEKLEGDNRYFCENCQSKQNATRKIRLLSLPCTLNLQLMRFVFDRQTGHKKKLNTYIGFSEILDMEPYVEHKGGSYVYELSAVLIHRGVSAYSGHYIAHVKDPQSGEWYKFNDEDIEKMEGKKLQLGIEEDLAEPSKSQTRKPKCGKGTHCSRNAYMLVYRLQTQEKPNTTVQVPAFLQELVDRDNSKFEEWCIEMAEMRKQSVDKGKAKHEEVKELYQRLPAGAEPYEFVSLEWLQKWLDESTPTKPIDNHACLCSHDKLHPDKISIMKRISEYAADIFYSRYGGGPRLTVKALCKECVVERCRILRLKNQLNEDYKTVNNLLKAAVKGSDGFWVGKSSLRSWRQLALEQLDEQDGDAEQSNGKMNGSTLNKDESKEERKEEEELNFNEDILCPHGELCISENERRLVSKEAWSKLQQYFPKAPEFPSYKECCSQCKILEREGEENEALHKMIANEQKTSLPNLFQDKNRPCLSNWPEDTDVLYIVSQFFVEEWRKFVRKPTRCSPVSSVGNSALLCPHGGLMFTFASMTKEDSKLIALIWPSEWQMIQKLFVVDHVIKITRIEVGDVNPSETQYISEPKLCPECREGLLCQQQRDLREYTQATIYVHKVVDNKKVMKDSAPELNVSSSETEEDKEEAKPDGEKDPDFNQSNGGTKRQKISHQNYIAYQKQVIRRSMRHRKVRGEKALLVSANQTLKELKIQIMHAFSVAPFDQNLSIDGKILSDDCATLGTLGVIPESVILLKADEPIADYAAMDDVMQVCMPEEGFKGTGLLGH
The gist of the method: as §1

For a further test, the target named is T4, USP5 (UniProt P45974).
T4 sequence (whole entry): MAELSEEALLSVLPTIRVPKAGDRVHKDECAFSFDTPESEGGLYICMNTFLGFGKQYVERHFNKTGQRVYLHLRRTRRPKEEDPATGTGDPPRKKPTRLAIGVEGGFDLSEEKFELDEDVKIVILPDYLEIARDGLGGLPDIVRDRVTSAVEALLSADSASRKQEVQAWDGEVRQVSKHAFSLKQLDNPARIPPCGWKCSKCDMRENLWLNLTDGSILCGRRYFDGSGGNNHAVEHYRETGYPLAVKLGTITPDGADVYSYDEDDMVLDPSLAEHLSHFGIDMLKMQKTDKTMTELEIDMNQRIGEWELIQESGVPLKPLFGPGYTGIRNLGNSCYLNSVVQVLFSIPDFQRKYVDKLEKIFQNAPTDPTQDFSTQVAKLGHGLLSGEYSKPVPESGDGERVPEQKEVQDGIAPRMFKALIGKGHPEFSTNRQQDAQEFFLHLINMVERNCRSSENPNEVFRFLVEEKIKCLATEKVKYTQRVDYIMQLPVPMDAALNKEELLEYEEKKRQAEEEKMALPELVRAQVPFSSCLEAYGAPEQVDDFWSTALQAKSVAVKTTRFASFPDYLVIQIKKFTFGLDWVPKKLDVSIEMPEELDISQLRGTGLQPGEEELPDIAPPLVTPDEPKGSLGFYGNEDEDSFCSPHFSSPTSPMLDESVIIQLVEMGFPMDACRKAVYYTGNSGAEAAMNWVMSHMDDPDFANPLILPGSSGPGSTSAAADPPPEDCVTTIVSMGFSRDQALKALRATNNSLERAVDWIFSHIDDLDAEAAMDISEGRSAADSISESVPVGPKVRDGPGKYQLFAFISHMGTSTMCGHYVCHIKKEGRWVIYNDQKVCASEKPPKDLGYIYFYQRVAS
In outline: as §1

In a further test the target is USP54 (UniProt Q70EL1). The gist of the method:
as §1

In a further test the target is USP7 (UniProt Q93009). The gist of the method: as §1
USP7, sequence (Q93009 whole entry, looked up): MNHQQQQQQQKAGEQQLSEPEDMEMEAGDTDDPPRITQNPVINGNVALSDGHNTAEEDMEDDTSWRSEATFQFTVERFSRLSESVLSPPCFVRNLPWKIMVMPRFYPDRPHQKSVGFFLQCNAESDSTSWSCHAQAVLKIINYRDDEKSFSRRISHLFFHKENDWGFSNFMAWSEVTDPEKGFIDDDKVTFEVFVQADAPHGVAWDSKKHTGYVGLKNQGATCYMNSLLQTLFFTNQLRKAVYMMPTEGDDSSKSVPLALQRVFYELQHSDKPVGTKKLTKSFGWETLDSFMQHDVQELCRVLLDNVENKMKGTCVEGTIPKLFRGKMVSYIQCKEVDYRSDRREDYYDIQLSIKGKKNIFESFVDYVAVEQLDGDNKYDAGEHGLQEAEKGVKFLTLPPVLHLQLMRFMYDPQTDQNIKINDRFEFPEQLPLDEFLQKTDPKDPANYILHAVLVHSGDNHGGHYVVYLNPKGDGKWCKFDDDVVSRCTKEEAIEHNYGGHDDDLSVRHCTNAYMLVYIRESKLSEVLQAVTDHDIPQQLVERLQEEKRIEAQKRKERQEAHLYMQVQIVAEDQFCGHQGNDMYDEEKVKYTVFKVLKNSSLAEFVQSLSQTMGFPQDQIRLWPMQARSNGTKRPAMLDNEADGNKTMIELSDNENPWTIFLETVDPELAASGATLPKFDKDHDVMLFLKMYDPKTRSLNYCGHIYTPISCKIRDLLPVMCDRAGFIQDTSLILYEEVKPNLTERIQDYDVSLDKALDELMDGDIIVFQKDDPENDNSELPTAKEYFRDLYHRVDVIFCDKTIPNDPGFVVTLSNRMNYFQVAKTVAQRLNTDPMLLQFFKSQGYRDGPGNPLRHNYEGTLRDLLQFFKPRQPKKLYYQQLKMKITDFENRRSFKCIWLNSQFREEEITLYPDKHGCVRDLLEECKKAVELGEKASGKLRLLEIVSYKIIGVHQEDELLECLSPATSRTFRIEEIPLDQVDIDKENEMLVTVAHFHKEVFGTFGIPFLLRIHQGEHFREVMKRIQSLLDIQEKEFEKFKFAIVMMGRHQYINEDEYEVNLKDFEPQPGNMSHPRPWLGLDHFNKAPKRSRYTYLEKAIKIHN
In a further test the target is T5, USP8 (UniProt P40818).
T5 sequence (whole entry): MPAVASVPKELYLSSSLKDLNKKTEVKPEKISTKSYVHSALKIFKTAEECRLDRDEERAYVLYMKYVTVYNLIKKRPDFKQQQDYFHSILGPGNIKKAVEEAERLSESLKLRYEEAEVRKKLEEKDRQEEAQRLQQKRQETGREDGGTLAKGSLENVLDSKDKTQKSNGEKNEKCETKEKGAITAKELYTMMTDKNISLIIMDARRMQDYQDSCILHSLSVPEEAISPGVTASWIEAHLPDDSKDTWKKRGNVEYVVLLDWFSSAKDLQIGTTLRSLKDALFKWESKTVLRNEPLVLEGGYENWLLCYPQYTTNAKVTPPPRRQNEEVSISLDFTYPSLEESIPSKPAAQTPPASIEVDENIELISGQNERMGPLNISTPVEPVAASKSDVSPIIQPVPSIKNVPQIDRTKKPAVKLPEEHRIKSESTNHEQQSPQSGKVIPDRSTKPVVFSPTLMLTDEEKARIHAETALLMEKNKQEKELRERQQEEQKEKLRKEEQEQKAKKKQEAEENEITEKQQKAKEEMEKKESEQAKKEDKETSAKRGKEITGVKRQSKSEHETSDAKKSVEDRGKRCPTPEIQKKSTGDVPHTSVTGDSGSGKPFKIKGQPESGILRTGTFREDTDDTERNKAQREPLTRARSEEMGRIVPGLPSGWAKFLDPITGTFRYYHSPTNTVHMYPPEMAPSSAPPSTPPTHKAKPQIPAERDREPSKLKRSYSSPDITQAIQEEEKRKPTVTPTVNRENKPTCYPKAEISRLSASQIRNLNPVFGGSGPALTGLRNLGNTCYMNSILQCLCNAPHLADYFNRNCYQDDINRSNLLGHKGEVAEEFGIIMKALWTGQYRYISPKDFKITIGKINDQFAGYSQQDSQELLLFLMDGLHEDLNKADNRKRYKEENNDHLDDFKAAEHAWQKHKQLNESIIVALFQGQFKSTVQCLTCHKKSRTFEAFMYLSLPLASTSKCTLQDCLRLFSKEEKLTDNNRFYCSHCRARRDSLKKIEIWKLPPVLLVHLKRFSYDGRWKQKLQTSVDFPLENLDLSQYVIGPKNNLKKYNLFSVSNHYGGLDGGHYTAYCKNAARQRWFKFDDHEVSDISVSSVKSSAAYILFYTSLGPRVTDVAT
The gist of the method:
as §1

The target of the next test is USP9X (UniProt Q93008). The gist of the method: as §1
USP9X, sequence (Q93008 whole entry): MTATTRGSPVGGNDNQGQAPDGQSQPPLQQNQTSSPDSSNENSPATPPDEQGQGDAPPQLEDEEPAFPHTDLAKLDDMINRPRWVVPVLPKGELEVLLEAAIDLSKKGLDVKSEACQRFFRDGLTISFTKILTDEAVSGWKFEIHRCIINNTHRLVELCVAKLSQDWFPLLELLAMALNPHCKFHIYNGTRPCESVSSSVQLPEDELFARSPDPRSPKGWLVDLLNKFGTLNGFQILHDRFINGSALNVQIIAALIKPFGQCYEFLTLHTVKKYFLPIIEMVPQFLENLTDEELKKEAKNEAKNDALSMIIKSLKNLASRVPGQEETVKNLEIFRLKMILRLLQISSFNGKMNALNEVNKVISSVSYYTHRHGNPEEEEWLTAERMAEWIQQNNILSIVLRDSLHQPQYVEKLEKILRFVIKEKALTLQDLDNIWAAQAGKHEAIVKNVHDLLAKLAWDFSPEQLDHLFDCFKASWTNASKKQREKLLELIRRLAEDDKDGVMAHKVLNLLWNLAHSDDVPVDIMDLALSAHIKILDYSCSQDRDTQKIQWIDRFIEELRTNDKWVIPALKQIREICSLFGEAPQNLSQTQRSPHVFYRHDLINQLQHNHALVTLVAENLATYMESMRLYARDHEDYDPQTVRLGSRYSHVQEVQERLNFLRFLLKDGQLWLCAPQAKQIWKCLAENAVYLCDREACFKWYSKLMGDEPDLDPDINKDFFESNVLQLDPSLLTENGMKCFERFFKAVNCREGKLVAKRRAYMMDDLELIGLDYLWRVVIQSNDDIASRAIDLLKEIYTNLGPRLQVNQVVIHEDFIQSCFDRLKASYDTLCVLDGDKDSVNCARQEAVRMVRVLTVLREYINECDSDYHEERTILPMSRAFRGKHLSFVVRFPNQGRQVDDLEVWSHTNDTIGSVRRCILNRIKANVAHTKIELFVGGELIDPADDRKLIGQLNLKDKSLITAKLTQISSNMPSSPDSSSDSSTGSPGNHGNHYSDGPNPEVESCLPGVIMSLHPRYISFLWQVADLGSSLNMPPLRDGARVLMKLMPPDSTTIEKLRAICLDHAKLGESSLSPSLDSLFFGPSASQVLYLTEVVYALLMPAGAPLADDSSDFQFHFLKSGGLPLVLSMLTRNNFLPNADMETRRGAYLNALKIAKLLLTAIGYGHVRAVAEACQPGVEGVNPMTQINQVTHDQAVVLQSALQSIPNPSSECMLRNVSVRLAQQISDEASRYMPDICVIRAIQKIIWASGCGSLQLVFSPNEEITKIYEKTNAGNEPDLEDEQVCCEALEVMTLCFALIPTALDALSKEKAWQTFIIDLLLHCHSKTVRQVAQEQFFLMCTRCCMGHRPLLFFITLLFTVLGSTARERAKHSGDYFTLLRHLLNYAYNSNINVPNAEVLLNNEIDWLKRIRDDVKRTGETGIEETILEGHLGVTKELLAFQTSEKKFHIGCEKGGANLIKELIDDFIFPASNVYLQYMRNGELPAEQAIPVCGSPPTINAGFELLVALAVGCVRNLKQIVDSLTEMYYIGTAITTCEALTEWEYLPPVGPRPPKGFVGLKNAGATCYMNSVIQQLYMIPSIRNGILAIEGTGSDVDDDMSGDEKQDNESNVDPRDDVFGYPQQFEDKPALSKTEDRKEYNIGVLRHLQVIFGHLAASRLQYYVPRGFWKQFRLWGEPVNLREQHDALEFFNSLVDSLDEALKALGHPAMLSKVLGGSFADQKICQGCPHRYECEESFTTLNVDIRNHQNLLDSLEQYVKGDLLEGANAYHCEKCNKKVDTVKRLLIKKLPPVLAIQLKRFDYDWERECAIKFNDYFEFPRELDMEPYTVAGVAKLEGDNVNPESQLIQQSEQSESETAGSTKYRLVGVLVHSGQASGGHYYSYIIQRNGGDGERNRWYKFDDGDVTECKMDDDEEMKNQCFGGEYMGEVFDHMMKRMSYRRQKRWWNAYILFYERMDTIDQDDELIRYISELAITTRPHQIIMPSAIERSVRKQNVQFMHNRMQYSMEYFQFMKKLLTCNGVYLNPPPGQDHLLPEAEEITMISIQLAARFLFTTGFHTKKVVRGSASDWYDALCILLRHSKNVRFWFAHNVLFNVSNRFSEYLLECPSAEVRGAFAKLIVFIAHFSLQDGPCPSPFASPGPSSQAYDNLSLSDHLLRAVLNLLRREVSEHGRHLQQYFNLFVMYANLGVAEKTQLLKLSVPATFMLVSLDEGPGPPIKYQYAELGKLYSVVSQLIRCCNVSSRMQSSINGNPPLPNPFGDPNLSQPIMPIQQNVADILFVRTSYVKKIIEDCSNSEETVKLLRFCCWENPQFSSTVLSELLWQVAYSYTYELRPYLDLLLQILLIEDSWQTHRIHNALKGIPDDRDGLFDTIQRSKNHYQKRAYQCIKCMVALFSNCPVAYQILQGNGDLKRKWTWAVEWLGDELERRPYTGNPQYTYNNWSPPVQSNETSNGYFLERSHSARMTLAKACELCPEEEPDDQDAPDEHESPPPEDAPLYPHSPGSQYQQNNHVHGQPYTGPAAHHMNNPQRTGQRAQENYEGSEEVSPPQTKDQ
A further test addresses UniProt O00487. In outline: as §1

Each structure is given as a SMILES string. A number with no mark means an inactive call.

USP46, sequence (P62068 whole entry): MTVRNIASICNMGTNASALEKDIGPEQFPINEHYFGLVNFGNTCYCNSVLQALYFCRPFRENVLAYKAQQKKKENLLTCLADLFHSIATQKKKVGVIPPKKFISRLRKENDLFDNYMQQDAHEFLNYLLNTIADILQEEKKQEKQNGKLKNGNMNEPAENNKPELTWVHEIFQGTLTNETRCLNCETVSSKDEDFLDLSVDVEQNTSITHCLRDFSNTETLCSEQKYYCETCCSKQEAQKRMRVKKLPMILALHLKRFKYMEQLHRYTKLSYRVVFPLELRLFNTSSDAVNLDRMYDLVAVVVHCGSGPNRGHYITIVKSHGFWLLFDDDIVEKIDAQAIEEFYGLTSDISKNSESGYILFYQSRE
UniProt O00487, sequence (O00487 whole entry): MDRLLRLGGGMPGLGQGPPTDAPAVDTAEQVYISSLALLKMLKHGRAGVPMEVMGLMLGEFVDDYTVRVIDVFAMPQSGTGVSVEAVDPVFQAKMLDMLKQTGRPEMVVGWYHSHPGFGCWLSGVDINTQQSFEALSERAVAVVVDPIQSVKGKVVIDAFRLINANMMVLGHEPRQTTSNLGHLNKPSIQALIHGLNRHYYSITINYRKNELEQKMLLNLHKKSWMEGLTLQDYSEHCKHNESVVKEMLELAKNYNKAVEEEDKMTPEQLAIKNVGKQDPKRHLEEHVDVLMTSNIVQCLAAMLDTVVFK

For the compound `Cl.Cn1c(CNC(=O)CCl)nc2cccnc21`, the “log2 ratio of Biotin-Ahx-Ub-VS probe labelling” value (“log2 ratio” below) in the test with USP42 was -0.141; in the test with USP46, -0.0593; with USP47 it was -0.0713; with USP48, -0.0748; with USP5 it was -0.0112; with USP54, 0.0986. Further, the “log2 ratio” value with USP7 is -0.133; in the test with USP8 it was -0.0336; with USP9X, -0.29; with UniProt O00487 it was -0.167.

`O=C(CCl)N1CCN(C(=O)N2CCCCC2)CC1`: the “log2 ratio” value with USP42 was 0.232; with USP46, -0.637; with USP47, -0.616; with USP48, -0.949; with USP5, -1.13 (active); in the test with USP54, 0.892. Besides, the “log2 ratio” value with USP7 was -1.12 (active); with USP8, -0.843; with USP9X, -1.11 (active); with UniProt O00487 it was -0.0311.

Regarding `Cc1cccn2cc(CCNC(=O)CCl)nc12.Cl`, the “log2 ratio” value was 0.274 in the test with USP42; -0.16 with USP46; 0.127 in the test with USP47; -0.182 with USP48; -0.331 in the test with USP5; 0.0379 with USP54. For the same compound, the “log2 ratio” value is -0.51 with USP7, -0.181 with USP8, -0.145 with USP9X and -0.197 with UniProt O00487.
